In all, about 8,300 sequences were measured (“log2 fold change of degron read counts, EGFP-low vs EGFP+ sorted cells (limma voom), compound-induced degradation”: median about -1.1, highest 2% from about 3.2 on). Many of the other results were omitted from the sample, so the highest values are more common in it than they were.
T1: CRBN, Q96SW2
T1 chain: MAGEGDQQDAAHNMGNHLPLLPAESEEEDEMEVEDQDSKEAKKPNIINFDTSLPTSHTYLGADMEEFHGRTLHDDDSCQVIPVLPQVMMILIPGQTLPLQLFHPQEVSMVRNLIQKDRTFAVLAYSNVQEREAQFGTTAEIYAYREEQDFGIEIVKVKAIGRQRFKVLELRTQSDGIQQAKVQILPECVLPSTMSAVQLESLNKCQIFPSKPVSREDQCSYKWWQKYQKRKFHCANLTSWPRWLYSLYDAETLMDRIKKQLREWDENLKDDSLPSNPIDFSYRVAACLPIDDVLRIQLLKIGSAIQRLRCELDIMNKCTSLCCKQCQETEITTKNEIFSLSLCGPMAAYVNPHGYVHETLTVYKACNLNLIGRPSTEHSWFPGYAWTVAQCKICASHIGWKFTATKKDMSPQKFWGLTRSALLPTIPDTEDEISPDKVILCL


Molecular target: T1, CRBN, Q96SW2
Assay: log2 fold change of degron read counts, EGFP-low vs EGFP+ sorted cells (limma voom), compound-induced degradation; higher = more compound-induced degradation of the degron-EGFP fusion; degrons are variants of IKZF1/3 zinc finger 2; compound dose not given here
Settings: Jurkat, 18 h
Experimental: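 Pooled library of 8380 IKZF3 ZF2 degron mutants (positions 146-167 varied within the IKZF3 130-189 degron; only the varied core is printed, flanks not printed) fused to EGFP with IRES-mCherry, lentivirally expressed in Jurkat cells. mCherry+ cells were treated with one IMiD compound for 18 h (dose not stated) and FACS-sorted into EGFP-low and EGFP+ populations. Degron sequences were counted by NGS, and log2FC (EGFP-low vs EGFP+) was estimated by limma voom over 3 biological replicates.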

[1] = compound: compound 19 (5-tert-butyl-thalidomide)
[2] = compound: compound 22 (5-morpholino-thalidomide)
[3] = compound: compound 33 (diphenyl IMiD analogue)
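Also: pooled lentiviral library of zinc finger degron-EGFP fusions in mCherry-positive Jurkat cells, FACS-sorted after compound exposure, with degron abundance counted by next-generation sequencing.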

Sequence	log2 fold change of degron read counts [1]	log2 fold change of degron read counts [2]	log2 fold change of degron read counts [3]	log2 fold change of degron read counts (compound: thalidomide)
FVCNQCGRWFTQKGNLLRHIKL [46F_47V_49N_50Q_52G_53R_54W_55F_67L_, Q9UKT9]	-2.52	-2.06	-2.42	-1.9
FDCNVCGAKFTQKGNLLRHIKL [46F_47D_49N_50V_52G_53A_54K_55F_67L_, Q9UKT9]	-1.36	-2.41	-2.78	-0.891
LLCPICGFYCTQKGNLLRHIKL [46L_47L_49P_50I_52G_53F_54Y_55C_67L_, Q9UKT9]	0.305	0.574	1.63	1.96
LYCPICGFYCTQKGNLLRHIKL [46L_47Y_49P_50I_52G_53F_54Y_55C_67L_, Q9UKT9]	3.22	3.11	2.72	1.82
LNCPICGFYCTQKGNLLRHIKL [46L_47N_49P_50I_52G_53F_54Y_55C_67L_, Q9UKT9]	1.76	1.72	1.52	2.04
LKCPICGFYCTQKGNLLRHIKL [46L_47K_49P_50I_52G_53F_54Y_55C_67L_, Q9UKT9]	-0.431	-0.605	-1.14	0.828
LECPICGFYCTQKGNLLRHIKL [46L_47E_49P_50I_52G_53F_54Y_55C_67L_, Q9UKT9]	0.407	0.1	2.47	3.34
LTCPICGFYCTQKGNLLRHIKL [46L_47T_49P_50I_52G_53F_54Y_55C_67L_, Q9UKT9]	1.69	2.58	2.93	3.24
FCCEICGHIFTQKGNLLRHIKL [46F_47C_49E_50I_52G_53H_54I_55F_67L_, Q9UKT9]	-2.19	-2.44	-1.42	-1.61
FLCNQCGRTFTQKGNLLRHIKL [46F_47L_49N_50Q_52G_53R_54T_55F_67L_, Q9UKT9]	-2.4	-2.94	-3.37	-2.18
FNCPQCGANFTQKGNLLRHIKL [46F_47N_49P_50Q_52G_53A_54N_55F_67L_, Q9UKT9]	-1.43	-2.18	-1.52	-2.31
FTCEICGAYFTQKGNLLRHIKL [46F_47T_49E_50I_52G_53A_54Y_55F_67L_, Q9UKT9]	0.598	1.53	2.02	2.85
FICNICGATFTQKGNLLRHIKL [46F_47I_49N_50I_52G_53A_54T_55F_67L_, Q9UKT9]	-1.79	0.00658	1.15	1.1
FACNICGAQFTQKGNLLRHIKL [46F_47A_49N_50I_52G_53A_54Q_55F_67L_, Q9UKT9]	2.04	1.62	0.179	-0.104
FQCNICGAQFTQKGNLLRHIKL [46F_47Q_49N_50I_52G_53A_54Q_55F_67L_, Q9UKT9]	-0.94	1.3	1.62	3.28
FVCNICGAQFTQKGNLLRHIKL [46F_47V_49N_50I_52G_53A_54Q_55F_67L_, Q9UKT9]	-0.604	1.47	2.69	1.92
FRCNICGAQFTQKGNLLRHIKL [46F_47R_49N_50I_52G_53A_54Q_55F_67L_, Q9UKT9]	-1.02	-0.868	-0.156	0.111
FYCNICGAQFTQKGNLLRHIKL [46F_47Y_49N_50I_52G_53A_54Q_55F_67L_, Q9UKT9]	2.24	3.15	1.75	0.339
FWCNICGAQFTQKGNLLRHIKL [46F_47W_49N_50I_52G_53A_54Q_55F_67L_, Q9UKT9]	2.02	3.59	1.86	0.626
